Over roughly 24,000 sequences, “enrichment r” has its median near 0.99; the highest 2% begin near 3.7. Shown is part of a subset that was picked to be rich in the highest values.

B1: chr16:94664741:94664742:+_ENSMUSG00000040785_ENSMUST00000117648|mus_hu|mus_mus_mus_hu_False|8_68 (ssRNA)
RNA: GGGAGUUCUACAGUCCGACGAUCUGGUACUGAUCUUGGUAGCUGAUAUUCAGGAGAAAGGCUGGCCAAAGGUGUGUAUAUGCUGGUGUACUGGGGCAAACCUGGUAACACGUUUAUGUAUGCUGGCCGCUGGGUGAUGAUAUCCAACAGAGGAUUGAGCAUCA
B2: chrX:53596632:53596633:-_ENSG00000086758_ENST00000262854|hu_mus|FALSE|FALSE (ssRNA)
RNA: GGGAGUUCUACAGUCCGACGAUCGGCGUGCUUCUCUGUACUCUCAGCCAUAGCAAGCGCCCGUCCCAGGGCUGCUUUCACUUCAUUCACUAGGGCCACUUGAGCAUCUGUGCCACUCCCCGCAGCAGCCAGACUUGCAAGGAACAACAGAGGAUUGAGCAUCA
B3: chr12:39756943:39756944:-_ENSG00000139116_ENST00000544797|hu_mus|hu_hu_hu_mus_False|18_98 (ssRNA)
RNA: GGGAGUUCUACAGUCCGACGAUCGGUUUGGCUGUUACCCCCGAGGGAAUCCUGCAAGAGUCUUGUCAGCUUAGAGUCUCUGUAAGGGACAUGGGUGGCUCUCUUGCUCUUGUCCCCCAAGGCACUUAUUACAUUCCCAAGAGCCAACAGAGGAUUGAGCAUCA
B4: chr12:96663167:96663168:+_ENSG00000111145_ENST00000228741|hu_mus|FALSE|FALSE (ssRNA)
RNA: GGGAGUUCUACAGUCCGACGAUCUCUGGGUCCACAGGAGAAUCAUGGUAGUUGGAAGAAAAGGAAUCAACAGGCAGACUUACAGUCAUGGGAACAUUUCCAACCAGCGUUUAUAGUUUAAAGGUCGACAGAAGGUCAUCUUGUCAACAGAGGAUUGAGCAUCA
B5: chr7:75932113:75932114:+_ENSG00000106211_ENST00000248553|hu_hu|hu_hu_hu_mus_False|8_48 (ssRNA)
RNA: GGGAGUUCUACAGUCCGACGAUCCUGCGACCACUCAUCGGGCAACCGGGGCACCCCGAAAGCUUGAUCGAAGAGGCGGCUGUGUGCGUACCAGUCGUCCCGGAAUGGUUCCCAGCUCGGGCUCCGCAGCGAGAAGGAGGGCACCAACAGAGGAUUGAGCAUCA
B6: 19974894_19982776_1293_CDS_ENSMUSG00000002428_ENSMUST00000002502|mouse|control|control (ssRNA)
RNA: GGGAGUUCUACAGUCCGACGAUCAAUGUACUGUACAGAAAUUUUUCUUCUCUUAGGGCAGACGCUAGACAGCUGCGACAGAGUACAGCUACUCUUCUCCGGAGUUCCUGAAAUACUGGGUUCUUCACCACACGUGGAUGACUCCAACAGAGGAUUGAGCAUCA

This experiment concerns the target T1, UNK ZnF1-3 (human, UniProt Q9C0B0 31-174).
T1 sequence: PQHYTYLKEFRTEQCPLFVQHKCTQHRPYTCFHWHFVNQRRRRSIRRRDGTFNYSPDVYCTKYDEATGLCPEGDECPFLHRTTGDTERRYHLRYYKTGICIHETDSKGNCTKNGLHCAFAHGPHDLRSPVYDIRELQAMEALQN
The experiment in a line: nsRBNS (natural sequence RNA bind-n-seq); RBNS binding buffer (assumed for nsRBNS): 25 mM Tris pH 7.5, 150 mM KCl, 3 mM MgCl2, 0.01% Triton X-100, 500 ug/ml BSA, 20 U/ml SUPERase-In, 4 C; UNK is unkempt and MSI1 is Musashi-1; names of the RNAs are library labels; protein concentration not given here; high values mean tight binding.
Molecule B1 showed a binding signal of 1.06 enrichment R.
Next, B2: 1.52 enrichment R; B3: 0.694 enrichment R.
Under B4 stands 1.6 enrichment R; under B5, 1.04 enrichment R; under B6, 0.756 enrichment R.

The record behind these values is paper PMC12136788.
